# High-throughput results as filed in PubChem BioAssay.
# CHOP inhibitor: inhibitors of CHOP induction in ER stress response; CHO-K1 CHOP-promoter luciferase, tunicamycin-induced, 15-18 h; 3.8% of 220,000 active; inhibition, % at 10 µM;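 active = compounds that reduced the stress-induced luciferase reporter signal by more than about 70% of percent inhibition, limit read from the data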;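 note: 0% = tunicamycin plus vehicle and 100% = wells without tunicamycin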
# TRPM1 prom inh: MITF TRPM1 promoter inhibition in SK-MEL-5 cells. SK-MEL-5 TRPM1 promoter luciferase, 24 h. inhibition, % at 12.5 µM. 0.83% of 330,000 active;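 active = mean inhibition across replicates of 60% or more, whatever share of single replicates reaches that level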
# CF NFkB block: inhibitors of cystic fibrosis induced NF-kB. 0.86% of 360,000 active. AID 588850. inhibition, % at 5 µM. KKLEB NF-kB-GFP reporter, PAF-induced, GFP fluorescence overnight;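 active = at least 50% inhibition at 5 µM, scaled per plate between neutral and stimulator controls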;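 note: PAF is a Pseudomonas aeruginosa culture filtrate used as stimulus; plate controls were PAF-stimulated DMSO wells for no effect and unstimulated DMSO wells for full effect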
# Peg3 prom inh: Peg3 promoter activity inhibition; HeLa PEG-Prom luciferase reporter, luminescence, overnight; inhibition, % at 20 µM; 1.7% of 360,000 active; AID 588405;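 active = inhibition of at least 50% at 20 µM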
# HIF-2a block: inhibitors of HIF-2a. 0.72% of 360,000 active. 786-0 RCC cells HIF-2a reporter, luciferase luminescence, overnight. AID 624352. inhibition, % at 18.8 µM;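 active = inhibition of the luminescence signal of 40% or more relative to plate controls, in a single-dose primary screen at 18.75 µM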
# KKLEB tox: reduces viability of KKLEB cystic fibrosis airway cells | KKLEB CF airway cells viability, ATPlite luminescence, overnight; active compounds read low; cells stimulated with P. aeruginosa culture filtrate | activity change (cytotoxicity), % at 5 µM | 0.36% of 360,000 active;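 active = corrected activity change at or below -50% at 5 µM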
# * = called active by the depositor; x = no result shown. Compounds with a hit are over-represented: about 4.3% of the library has one in this group of screens.
SMILES,CHOP inhibitor,TRPM1 prom inh,CF NFkB block,Peg3 prom inh,HIF-2a block,KKLEB tox
COc1ccc2c(c1)c1ncn(CCN3CCNCC3)c(=O)c1n2C,74*,-14,-12,-13,-7,-9
C=CCn1ccc(O)c(Cc2ccc(Cl)cc2)c1=O,x,0,7,13,10,0
O=C(CCCN1C(=O)/C(=C/c2cccs2)SC1=S)NNC(=O)c1ccc(F)cc1,58,5,-4,22,46*,11
Oc1c(Cl)cc(Cl)cc1/C=C/c1ccc2cccc(O)c2n1,18,31,22,45,-29,1
CCCCC1=CC2=C(c3ccco3)C(=O)C(C)(OC(=O)c3ccc(OC)cc3)C(=O)C2=CN1CC1CC1 (stereo unspecified),90*,5,10,-12,15,-18
O=C(N/N=C/c1sc(=O)n(Cc2ccc(Br)cc2)c1Cl)c1ccco1,x,38,64*,84*,34,-75*
CCN(c1ccc(NS(=O)(=O)c2cc(Cl)ccc2Cl)cc1)C(C)C,93*,0,-1,21,18,0
S=C1N(c2ccccc2)C(c2ccc(Br)cc2)N2CCCN12 (stereo unspecified),9,10,-8,16,11,-11
O=C(NC(=S)Nc1ccc(N2CCOCC2)cc1)c1cncc(Br)c1,30,-21,13,-9,10,9
COc1ccc(OC)c(/C=C/c2ccc3cccc(O)c3n2)c1,x,5,-41,83*,-95,5
CCCCNC(=O)CCn1c(=O)c2ccccc2n(Cc2ccc(Cl)cc2)c1=O,87*,3,17,11,15,-3
CCCCCCC[C@@H](C/C=C/CCC(=O)N(C)C/C(=C/Cl)C/C(=C\C(=O)N1CC(OC)=CC1=O)OC)OC,x,75*,54*,41,9,-61*
CCOC(=O)C1(CC2CCCCO2)CCN(Cc2cc(F)ccc2-n2cccn2)CC1 (stereo unspecified),76*,11,1,18,11,-2
O=C(CCCN1C(=O)/C(=C/c2ccccc2Cl)SC1=S)Nc1cccnc1,x,5,-10,71*,0,6
CCCCOc1ccc(-c2nnn(CC(=O)NCCc3c[nH]c4ccccc34)n2)cc1,79*,-19,-20,-151,-90,7
Cc1cc(/C=C2\SC(=Nc3ccccc3)NC2=O)c(C)n1-c1ccc(S(N)(=O)=O)cc1,92*,18,6,-5,2,-6
Cc1cc(C)c(S(=O)(=O)N2CCN(CCN3C(=O)c4cccc5cccc(c45)C3=O)CC2)cc1[N+](=O)[O-],18,x,x,x,x,x
CCC1CCc2c(c3ccccc3[nH]c2=O)O1 (stereo unspecified),12,-5,0,-14,-5,8
Cc1ccccc1-c1noc(CNC(=O)c2ccco2)n1,x,11,12,-11,-15,-5
CN1CCN(c2ccc(NC(=O)c3ccc(-c4ccc(Br)cc4)o3)cc2)CC1,-7,12,-23,89*,-16,-36
COc1ccc([C@H]2N[C@]3(CCCN(Cc4ccccc4)C3=O)[C@H]3C(=O)N(C)C(=O)[C@@H]23)cc1,x,x,-32,6,-25,13
CC1CCCN(C(=O)COC(=O)c2ccc3[nH]c4c(c3c2)CCCC4)C1 (stereo unspecified),x,-40,2,-193,-158,19
COc1ccc(S(=O)(=O)N2CCCC2CNC(=O)C(=O)Nc2ccc(C)cc2)cc1 (stereo unspecified),x,-2,1,-1,-4,6
Cc1cc(C(=O)CSc2nnc(-c3ccc(F)cc3)o2)c(C)n1CC1CCCO1 (stereo unspecified),93*,11,2,12,1,-4
COCCN(Cc1ccccc1)C(=O)c1c(C)nn(-c2ccccc2)c1C,-14,0,-9,-3,14,11
SMILES,CHOP inhibitor,TRPM1 prom inh,CF NFkB block,Peg3 prom inh,HIF-2a block,KKLEB tox
Cc1c(C(=O)NCCSCc2ccc(Cl)cc2Cl)cccc1[N+](=O)[O-],72*,2,-8,8,17,1
CC(C(=O)N1CCc2ccccc21)N(C)CC(=O)Nc1cccc(F)c1 (stereo unspecified),x,8,10,6,9,-2
Cc1ccccc1COc1cccc(/C=N/NC(=O)c2nnn(-c3nonc3N)c2C)c1,x,9,32,74*,-9,-13
Cc1cccc(NC(=O)c2ccc(S(=O)(=O)NCc3cccnc3)cc2)c1,x,17,4,16,10,-2
CC1=CC(=O)C(C(C)C)=C/C1=N/OS(=O)(=O)c1ccccc1,106*,17,-1,106*,-16,27
CCOC(=O)C1=C(c2ccccc2)OC(N)=C(C#N)C1c1cccnc1 (stereo unspecified),-8,2,-8,16,14,3
CN1CCN(c2ccccc2NC(=O)Cn2ncc3c([nH]c4ccccc43)c2=O)CC1,x,14,14,-3,20,6
Cc1sc2nc(N3CCOCC3)[nH]c(=O)c2c1-c1ccccc1,12,-16,-14,1,10,-1
Cc1c(Cl)cccc1Nc1n[nH]c(=S)s1,x,14,-17,101*,-40,-1
O=c1oc2cc(Oc3ccc(C(F)(F)F)cc3[N+](=O)[O-])ccc2c2c1CCC2,5,19,7,7,21,8
CCCCNc1c(-c2ccc(OC)c(SC(C)CC)c2)nc2ccc(C)cn12 (stereo unspecified),x,1,41,100*,-34,-18
Fc1ccc(CNC(=S)Nc2cccc(C(F)(F)F)c2)cc1,24,-1,2,69*,2,0
NC(=O)c1nc(C2CCCCC2)nc2c1[nH]c(=O)n2-c1ccc(F)cc1,89*,8,18,-4,-8,-10
CC(C)S(=O)(=O)c1cnc(N2CCOCC2)nc1N,-3,-1,7,7,6,1
CC1CCN(C(=O)c2cc3nc(-c4ccccc4)cc(-c4ccccc4)n3n2)CC1,75*,-3,22,17,11,-13
O=C(C1CCN(c2ncnc3c2nc2n3CCCCC2)CC1)N1CCN(c2ccccc2F)CC1,x,0,-24,20,30,-5
O=C(NC(=S)N1CCN(C/C=C/c2ccccc2)CC1)c1ccc(Cl)nc1,-19,-3,-13,16,9,3
CCN(c1ccccc1)S(=O)(=O)c1ccc(NCC2COc3ccccc3O2)nc1 (stereo unspecified),85*,17,-2,10,17,-7
CN(C)CCN(C(=O)CCc1ccccc1)c1nc2c(F)cc(F)cc2s1,71*,-12,0,-8,-14,-11
Cc1ccc(NC(=O)COc2cccc(/C=C3\SC(=S)N(CCC(=O)O)C3=O)c2)cc1Cl,98*,-7,20,-26,-61,-11
c1ccc(Cn2c[n+](Cc3ccccc3)c3ccccc32)cc1,x,14,0,6,11,3
CN1CCN(c2ccc(C(F)(F)F)cc2NC(=O)Nc2ccccc2)CC1,x,9,17,42,-36,-8
C[C@H](NC(=O)C1CCN(S(=O)(=O)c2ccccc2)CC1)C(=O)NCc1ccc(Cl)c(Cl)c1,x,-3,-37,19,-2,-2
